Measured values as given in the supplement of paper PMC6555819.

Experiments:
Test in all cases: PBM binding z-score (relative to random genomic background probes); higher = stronger binding; sequences stand for … in GC…GCGATTGACAGCGTAGAATGAAGG
[1] = tested on: FXR:RXRa (NR concentration 270 nM, RXRa partner concentration 90 nM)
Method in brief: (§1)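 Random background probes are the reference for binding z-scores. These scores derive from regression-normalized fluorescence on custom Agilent 4×180K protein-binding microarrays incubated 1 h with ligand-free nuclear receptor dimers. Binding was detected with antibodies against each partner (one per run).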

[2] = tested on: LXRa:RXRa (NR concentration 270 nM, RXRa partner concentration 90 nM)
Method in brief: as §1

[3] = tested on: LXRa homodimer (NR concentration 270 nM)
Method in brief: as §1

[4] = tested on: LXRb:RXRa (NR concentration 270 nM, RXRa partner concentration 90 nM)
Method in brief: as §1

[5] = tested on: LXRb homodimer (NR concentration 270 nM)
Method in brief: as §1

[6] = tested on: PPARa:RXRa (NR concentration 270 nM, RXRa partner concentration 90 nM)
Method in brief: as §1

[7] = tested on: PPARg:RXRa 270nM:90nM, anti-RXR (NR concentration 270 nM, RXRa partner concentration 90 nM)
Method in brief: as §1

[8] = tested on: PPARg:RXRa 30nM:10nM, anti-RXR (NR concentration 30 nM, RXRa partner concentration 10 nM)
Method in brief: as §1

[9] = tested on: PPARg:RXRa 90nM:30nM, anti-RXR (NR concentration 90 nM, RXRa partner concentration 30 nM)
Method in brief: as §1

[10] = tested on: PPARg:RXRa DBDmut IVT, anti-RXR (DBD mutation: RXRa K156A/R161A, NR concentration 270 nM, RXRa partner concentration 90 nM)
Method in brief: as §1

[11] = tested on: PPARg:RXRa IVT, anti-PPARg (NR concentration 270 nM, RXRa partner concentration 90 nM)
Method in brief: as §1

[12] = tested on: PPARg DBDmut:RXRa IVT, anti-PPARg (DBD mutation: PPARg1 K132A/R137A, NR concentration 270 nM, RXRa partner concentration 90 nM)
Method in brief: as §1

[13] = tested on: PPARg DBDmut IVT, anti-PPARg (DBD mutation: PPARg1 K132A/R137A, NR concentration 270 nM)
Method in brief: as §1

[14] = tested on: PPARg homodimer (NR concentration 180 nM)
Method in brief: as §1

[15] = tested on: PXR:RXRa (NR concentration 270 nM, RXRa partner concentration 90 nM)
Method in brief: as §1

[16] = tested on: PXR homodimer (NR concentration 270 nM)
Method in brief: as §1

[17] = tested on: RARa:RXR (NR concentration 270 nM, RXRa partner concentration 90 nM)
Method in brief: as §1

[18] = tested on: RARa homodimer (NR concentration 270 nM)
Method in brief: as §1

[19] = tested on: RARb:RXRa (NR concentration 270 nM, RXRa partner concentration 90 nM)
Method in brief: as §1

Sequence	PBM binding z-score [1]	PBM binding z-score [2]	PBM binding z-score [3]	PBM binding z-score [4]	PBM binding z-score [5]	PBM binding z-score [6]	PBM binding z-score [7]	PBM binding z-score [8]	PBM binding z-score [9]	PBM binding z-score [10]	PBM binding z-score [11]	PBM binding z-score [12]	PBM binding z-score [13]	PBM binding z-score [14]	PBM binding z-score [15]	PBM binding z-score [16]	PBM binding z-score [17]	PBM binding z-score [18]	PBM binding z-score [19]
GCTATTAGGTGAAAGGGCAACCGAATGATTCTCG	0.916	1.33	-0.0501	1.25	-0.402	5.57	8.6	8.54	9.84	6.66	6.05	0.769	0.0827	1.6	1.48	0.0465	2.47	0.772	2.48
TTACCAAGGTGAAGGTCGTGGATCCCTCTGTAGA	1.6	1.33	0.0601	1.45	-0.935	3.03	4.71	2.78	4.4	2.23	3.55	-0.363	0.188	0.731	1.53	-0.1	2.38	-0.307	2.4
CCTTACGGTTCACTGACAGGTTATAGCATTTGGA	1.66	2.43	1.04	1.89	0.471	2.33	1.08	0.683	0.771	0.62	0.00685	0.829	0.643	1.64	2.14	0.911	2.41	1.71	1.16
TCATATAGGTTAAGGTGAAAGTCGAACGATATGA	2.27	1.59	0.00535	1.55	0.204	3.44	4.61	4.32	4.87	4.9	4.89	1.69	1.29	1.49	1.04	-0.203	2.19	0.984	2.49
TCATATAGGTGAAAGGTGAAAGTCGGTGTGGTAA	2.9	2.52	0.284	2.76	0.0843	6.44	9.98	10.2	12.3	7.6	7.55	3.38	1.28	3.1	3.01	0.351	4.34	1.1	2.78
GGAACGGGGGCATTCGAGTTGATAGCATGGCGAT	3.01	4.03	0.603	4.98	6.54	3.99	4.08	1.54	3.65	3.24	5.37	8.85	10.9	1.37	5.15	3.02	2.94	0.259	2.9
ACTTGGAGGACAAAGGTCAGAGCTACGCCAGTGA	4.75	4.49	1.97	3.58	0.676	5.71	9.07	8.21	10.6	2.6	5.22	1.39	1.18	4.64	4.33	0.449	5.83	2.6	4.72
GGAACTAGGGCAAAGTTGATAGCATCTGTCGACG	-0.124	-0.2	-0.596	0.16	-0.519	5.37	8.84	8.63	9.67	7.94	7.8	3.88	2.6	2.98	-0.217	-0.423	0.0303	-0.192	1.48
TATACTGGGTCAAAGGCCAGAGTACGAATGTCGA	4.05	3.73	1.34	2.81	1.32	5.52	8.98	8.63	10.2	6.17	7.37	3.19	3.85	5.01	2.33	0.331	3.3	0.721	3.59
AAAATGAGGTTAAGATCAGGGAAACAGAATACAT	2.83	2.62	0.171	2.1	0.347	4.04	2.67	1.16	2.41	3.27	3.78	1.96	0.972	1.85	1.26	0.646	2.48	0.889	2.04
CCTTACGGGTCGCTGACAGGTTATAGCATTTGGA	0.72	1.23	-0.237	0.781	-0.428	1.71	0.371	-0.323	-0.0613	0.346	0.0988	-0.356	-0.76	0.641	1	-0.0348	1.68	-0.0216	1.18
CAAACTAGGTCAAGGGGTCAAAGTCCGCTTCCCG	7.14	6.22	3.83	6.08	1.17	6.9	8.96	8.47	9.27	8.13	8.72	0.711	1.52	6.55	6.31	1.78	7.88	1.67	5.46
ATAGAAAGGTCGAAGGTGAGTATACCCACCCGAA	4.15	3.25	0.28	2.61	0.606	4.56	5.47	2.38	4.64	0.0338	2.05	1.17	0.496	1.85	2.82	0.22	4.08	0.667	3.64
CAAACTAGGTCAAAGGTCAGAGTCGAGCCAACCA	7.83	6.32	3.45	6.4	1.62	7.34	11.1	13.1	13.7	8.97	9.43	6.85	6.78	5.97	6.67	1.28	8.46	3.04	5.44
CCCACTGGGGCAAAGGTTACCATACTCAGTACGA	1.6	1.6	-0.143	2	-0.809	5.98	9.71	9.33	11.5	5.25	7.1	0.141	-0.557	1.73	2.41	-0.111	3.81	0.0182	2.37
ATCTCTAGGTCAAAGTTCAGTGAATCCCGAGGAT	5.79	6.34	6.95	4.67	3.69	6.3	9.63	10.4	10.7	6.47	6.91	3.49	3.22	3.06	5.29	2.76	6.71	1.52	4.58
ATCGAAAGGTCGTGACGTGAGTATACAGAAAGGC	5.34	3.84	-0.0538	3.03	0.128	4.8	3.82	1.41	2.77	-0.00761	1.68	1.56	0.662	1.61	2.98	0.0582	3.7	0.369	3.74
ACTTACGGGTCAACGAAGTTATAGCACGCGTATA	6.23	4.01	0.164	3.62	0.73	5.47	4.81	1.85	3.63	2.94	3.94	2.05	3.18	2.32	3.73	0.0102	4.15	0.443	4.15
CAAACTAGGTCACGAAAGGTCAAAATCGAATGAC	7.3	8.11	7.47	7.37	2.57	6.41	8.29	6.67	8.42	8.56	8.77	2.54	2.48	5.97	6.92	3.06	7.6	4.93	5.41
TTACCAAGGTAAAAGGTCGTTGATGCACGCCTTG	2.52	2.49	0.274	2.25	0.0385	4.46	6.8	5.65	6.87	0.76	3.59	0.399	0.573	1.67	3.07	0.505	4.08	0.101	2.28
ATATGTAGGTCATCGGGTCATTCAGTTTGCGCAT	6.61	5.82	4.84	4.74	1.76	6.46	8.12	6.72	8.81	8.44	8.83	6.46	6.66	5.23	5.5	8.57	6.32	2.05	4.65
CAAACTAGGTCAAGGTCAAAGTAGGTTTGTGCCA	7.18	5.78	4.55	4.82	1.64	6.41	8.19	6.7	8.63	8.75	8.96	4.01	3.69	5.67	5.46	2.97	5.43	2.61	5.31
ATCTCTAGGTGAAAGTTCAGTGAATCCCGAGGAT	1.41	1.98	1.24	1.43	0.429	5.61	9.55	9.07	11.4	5.35	6.32	1.5	0.994	1.52	2.87	1.57	2.87	0.586	3
CAAACTAGGTCAAAGGTCAACGTCGAGCCAACCA	8.3	7.18	5.23	7.01	2.37	7.5	11.3	13.9	14.4	8.88	9.1	3.12	5.08	10.7	7.11	1.82	9.16	5.04	5.88
TAGCCTAGGTCATGGGCCTGTATACCACGCGAAC	4.51	3.39	0.196	2.64	-0.604	4.12	3.29	0.751	2.07	1.69	3.19	0.382	-0.135	1.45	1.82	-0.611	3.17	0.359	3.97
CCTGCTAGGACAATGGTCAGCTAAAGCAGCTCGC	-0.67	-0.803	-0.499	-0.869	-1.1	-0.776	1.2	-0.505	0.711	0.194	-0.56	-1.25	-2.24	-1.14	-0.961	-0.715	-0.928	-0.846	0.219
ATCTCTAGGTAAATGTTCAGTGAATCCCGAGGAT	0.0255	-0.125	-0.0436	-0.389	0.584	0.133	1.01	0.602	0.967	2.02	1.64	1.6	0.892	0.258	-0.0966	0.236	0.0149	0.709	0.211
TTACCAAAGTGAAAGGTCGTTGATGCACGCCTTG	1.49	1.82	0.432	1.57	-0.402	3.17	5.13	2.97	5.02	-0.147	1.43	0.177	0.436	1.39	2.3	0.329	2.39	-0.107	1.86
TGGCCTAGGTCATGGGCCAGTATACCACGCGAAC	4.4	2.91	-0.382	1.57	-1.26	3.93	3.6	0.481	2.22	0.46	2.6	0.17	-0.783	0.937	1.04	-0.935	2.31	-0.155	3.82
CCTAGTTGGTCAGGAGGTCCCACACCGGATATGA	0.0406	-0.213	0.429	-0.248	0.251	-0.0736	0.194	-0.0977	-0.144	0.207	0.483	-0.124	-0.0969	1.06	-0.0476	0.63	-0.0305	0.95	0.64
